{"source": "PubChem BioAssay AID1345085", "about": "(National Center for Advancing Translational Sciences (NCATS), 2018)", "note": "Inconclusive results are not listed. Calls of active or inactive are those of the source. The call rests on the fitted dose curve; in most records, active means well fitted cell-killing curve with a large enough effect; inconclusive means small, poorly fitted or top-dose-only effect, or effect the other way; inactive means no such curve, though single readings can be large or run the other way. Potency means the concentration at half of the fitted maximal effect."}
{"test_system": "Es-2", "experiment": "Confirmatory qHTS for gynecologic anti-cancer compounds from libraries of approved drugs and bioactive compounds; further: nearly all actives have a fitted effect of over 55% in size", "conditions": "gynecologic cancer cell panel viability, ATPlite luminescence, 48 h; series mostly up to 57.6 µM", "procedure,_shortened": "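Cells (1,000/well) were plated, left 16 h at 37 C/5% CO2, then given compound at 11 concentrations (1:3) from 57.5 uM to 0.977 nM for 48 h. ATPlite luminescence after 15 min at room temperature gave IC50 values.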"}
{"smiles": "CCCCc1nc2cc(/C=C/C(=O)NO)ccc2n1CCN(CC)CC", "Potency": "1.09 µM (active)"}
{"smiles": "Nc1ncn([C@@H]2O[C@H](CO)[C@@H](O)[C@H]2O)c(=O)n1", "Potency": "12.2 µM (active)"}
{"smiles": "OC[C@H]1O[C@@H](n2cnc3c(=S)nc[nH]c32)[C@H](O)[C@@H]1O", "Potency": "4.85 µM (active)"}
{"smiles": "Cc1[nH]c2ccccc2c1CCNCc1ccc(/C=C/C(=O)NO)cc1", "Potency": "0.172 µM (active)"}
{"smiles": "CCCCN(CCCC)C(=O)CN1C[C@H](c2ccc3c(c2)OCO3)[C@@H](C(=O)O)[C@@H]1c1ccc(OC)cc1", "Potency": "inactive"}
{"smiles": "Cc1nc(Nc2n[nH]c3c2CN(C(=O)NC(CN(C)C)c2ccccc2)C3(C)C)c2sccc2n1", "note": "(stereo not drawn)", "Potency": "4.32 µM (active)"}
{"smiles": "S=c1nc[nH]c2nc[nH]c12", "Potency": "3.85 µM (active)"}
{"smiles": "CCC1=CC2CN(C1)Cc1c([nH]c3ccccc13)[C@@](C(=O)OC)(c1cc3c(cc1OC)N(C)[C@H]1[C@@](O)(C(=O)OC)[C@H](OC(C)=O)[C@]4(CC)C=CCN5CC[C@]31[C@@H]54)C2", "note": "(stereo partly drawn)", "Potency": "0.376 µM (active)"}
{"smiles": "NC(=O)c1cnc(-c2ccc(C3(N)CCC3)cc2)c(-c2ccccc2)c1", "Potency": "24.3 µM (active)"}
{"smiles": "CN1CCN(c2ccc(OC(F)(F)F)c(Nc3ncc4c(n3)-c3c(c(C(N)=O)nn3CCO)CC4)c2)CC1", "Potency": "0.217 µM (active)"}
{"smiles": "N#CC1(c2cccc(C(=O)Nc3cc(Oc4ccc5nc(NC(=O)C6CC6)sc5n4)ccc3F)c2Cl)CC1", "Potency": "5.44 µM (active)"}
{"smiles": "CNc1nccc(-c2cccnc2Oc2cc(C(=O)Nc3cccc(C(F)(F)F)c3)ccc2C)n1", "Potency": "6.11 µM (active)"}
{"smiles": "Cc1cnc(Nc2ccc(CN3CCOCC3)cc2)nc1Nc1cccc(S(=O)(=O)NC(C)(C)C)c1", "Potency": "4.32 µM (active)"}
{"smiles": "Cc1ccc(C(=O)Nc2cccc(C(F)(F)F)c2)cc1-c1ccc2nc(NCCN3CCOCC3)ncc2c1", "Potency": "5.44 µM (active)"}
{"smiles": "COc1cc2c(NC3CCN(C(C)C)CC3)nc(C3CCCCC3)nc2cc1OCCCN1CCCC1", "Potency": "12.2 µM (active)"}
{"smiles": "O=C(CCCCCCC(=O)Nc1ccccc1)NO", "Potency": "3.06 µM (active)"}
{"smiles": "CNc1nc(Nc2ccc(C(=O)N3CCOCC3)cc2OC)ncc1Cl", "Potency": "inactive"}
{"smiles": "Nc1ncnc2c1ncn2[C@@H]1O[C@H](CO)C[C@H]1O", "Potency": "inactive"}
{"smiles": "CCS(=O)(=O)c1cccc(-c2cc(C(=O)NC3CCN(C)CC3)c(C)c3[nH]c4ncc(C)cc4c23)c1", "Potency": "5.99 µM (active)"}
{"smiles": "CC(C)Oc1ccc2c(=O)c(-c3ccccc3)coc2c1", "Potency": "9.68 µM (active)"}
{"smiles": "CC(C)C[C@H](NC(=O)[C@H](CCc1ccccc1)NC(=O)CN1CCOCC1)C(=O)N[C@@H](Cc1ccccc1)C(=O)N[C@@H](CC(C)C)C(=O)[C@@]1(C)CO1", "Potency": "3.06 µM (active)"}
{"smiles": "O=C(CCCCCCNC(=O)c1cnc(N(c2ccccc2)c2ccccc2)nc1)NO", "Potency": "13.7 µM (active)"}
{"smiles": "COCCOc1nc(-c2ccc(Cl)c(Cl)c2)n(-c2ccc(NC(=O)CCl)cc2)n1", "Potency": "5.44 µM (active)"}
